Measured values reported in PubChem BioAssay AID504832 (National Center for Advancing Translational Sciences (NCATS), 2011).
The campaign covered roughly 310,000 compounds. About 18,000 (5.8%) were called active. Inconclusive results (about 22%) are left out. Calls follow the shape of the dose curve; as a rule, active = well fitted inhibition curve with a large enough effect; inconclusive = small, poorly fitted or top-dose-only effect, or another doubt; inactive = no such curve, though single readings can be large or run the other way. Shown is part of a subset that was picked to be rich in actives.

test: Primary qHTS for delayed death inhibitors of the malarial parasite plastid, 48 hour incubation; settings: P. falciparum luciferase growth in erythrocytes; series mostly up to 28.7 µM; activity change, negative = inhibition: at the top concentration
Summary of the method: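 Firefly luciferase activity from engineered P. falciparum reports growth; inhibitors lower the luminescent signal. Cultures contained 2% hematocrit erythrocytes at 0.1% final parasitemia.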
% is scaled to controls: 0 for no effect and ±100 for the full control effect; potency is read from the fitted curve at half-maximal effect.

SMILES | activity change, negative = inhibition | Potency
C=CCOc1ccc(/C=C/C(=O)OC(C)C(=O)Nc2ccc(NC(C)=O)cc2)cc1 (stereo not drawn) | 32.7% (inactive) | 
CC(NC(=O)c1cc(=O)[nH]c2ccccc12)c1ccc(F)cc1F (stereo not drawn) | -8.85% (inactive) | 
Cc1c(C)c(C)c(S(=O)(=O)NCCc2ccccn2)c(C)c1C | -19% (inactive) | 
COc1ccc(OCCCCN2CCC(C)CC2)cc1 | -11.4% [at 0.00184 µM] (inactive) | 
COC(=O)c1sccc1NC(=O)c1ccc(Cl)cc1 | 12.9% (inactive) | 
COc1ccc(NC(=O)CSc2nnc(Cc3ccccc3)c(=O)n2N)cc1 | -26% (inactive) | 
COCCOC(=O)C1=C(C)NC(=O)NC1c1cc2c(cc1Br)OCO2 (stereo not drawn) | -13.4% (inactive) | 
COc1ccc(N2CCN(C(=O)Cn3cnc4sc(C)c(S(=O)(=O)N5CCOCC5)c4c3=O)CC2)cc1 | -4.67% (inactive) | 
CCN1CCN(c2ccc([N+](=O)[O-])cc2C(=O)c2ccc(Cl)cc2)CC1 | 0% (inactive) | 
CCOc1ccc(NC(=O)CC(Cc2ccc(Cl)cc2)C(=O)O)cc1 (stereo not drawn) | 31.6% (inactive) | 
O=S(=O)(NC1CC1)c1ccc(Cl)cc1 | 37.1% (inactive) | 
CSc1ccc(CCNC(=O)CS(=O)(=O)Cc2nc(-c3ccccc3F)oc2C)cc1 | 4.97% (inactive) | 
O=C(Cc1ccsc1)N1CCN(S(=O)(=O)c2cc(C(F)(F)F)cc(C(F)(F)F)c2)CC1 | -3.54% (inactive) | 
Cc1ccc(S(=O)(=O)N2CCC(C(=O)OCC(=O)N(C)c3ccccc3)CC2)cc1C | -32.8% (inactive) | 
Cc1ccccc1CN1CCN(CC(=O)NCc2ccccn2)C1=O | 5.04% (inactive) | 
C[N+]12CN3CN(CN(C3)C1)C2 |  | 13.1 µM (active)
C#CCOCCOCCOCCNc1nc(N2CCN(C(=O)[C@H](C(C)C)n3cc(CCO)nn3)CC2)nc(N2CCN(C(=O)[C@H](C(C)C)n3cc(CCO)nn3)CC2)n1 | 15.6% (inactive) | 
CN(C)P(=S)(Nc1ccccc1)C(Cl)(Cl)Cl (stereo not drawn) |  | 11.7 µM (active)
Cc1ccc(C(CNC(=O)Nc2ccccc2)N2CCN(C)CC2)cc1 (stereo not drawn) | 6.15% (inactive) | 
S=C(Nc1cccc(Br)c1)N1CCn2cccc2C1c1cccnc1 (stereo not drawn) |  | 11.7 µM (active)
COC(=O)c1ccc(C23CC4(C2)[C@H](CN(Cc2cccnc2)[C@@H]4c2ccccc2)C3c2ccc(Cl)nc2)cc1 (stereo partly drawn) |  | 10.4 µM (active)
C#CCOCCOCCOCCNc1nc(N2CCN(C(=O)[C@H](CCC(=O)O)n3cc(C(N)CO)nn3)CC2)nc(N2CCN(C(=O)[C@H](CCCCN)n3cc(C(N)CC(C)C)nn3)CC2)n1 (stereo partly drawn) | 60.6% (inactive) | 
O=Cc1c(NCCCN2CCCC2=O)c2ccccc2[nH]c1=O | -0.852% (inactive) | 
O=C(CCC(=O)c1ccccc1)NCc1cccc(C(F)(F)F)c1 | -13.6% (inactive) | 
Cc1cc(OCC(=O)N(C)c2c(N)n(Cc3ccccc3)c(=O)[nH]c2=O)c(C(C)C)cc1Cl | -4.06% (inactive) | 

SMILES | activity change, negative = inhibition | Potency
O=c1oc(/C=C/c2ccccc2)nc2ccccc12 | -17.6% (inactive) | 
Cc1nnc(SCC(=O)Nc2cccc(N)c2)n1-c1ccccc1 | 0% (inactive) | 
CC1CC(C)CN(S(=O)(=O)c2cccc3nonc23)C1 (stereo not drawn) | 32.9% (inactive) | 
COc1cc(S(=O)(=O)Nc2ncn[nH]2)ccc1Cl | 41.9% (inactive) | 
CCCc1cc(=O)n2[nH]c(C)c(-c3ccc(Cl)cc3)c2n1 | 11.8% (inactive) | 
CCOc1ccccc1C(=O)NCCCn1ccnc1 | -3.08% (inactive) | 
O=S(=O)(NCCc1ccc(Cl)cc1)c1cccs1 | 20.8% (inactive) | 
CC(=O)NC(=O)c1ccccc1O | -11.5% (inactive) | 
COc1ccc(Cl)cc1NC(=O)c1cccc(N2C(=O)C3CC=CCC3C2=O)c1 (stereo not drawn) | 20.4% (inactive) | 
O=C(Nc1ccncc1)Nc1ccc(F)cc1 |  | 6.57 µM (active)
CC(C)[C@@H]1COC(c2cccc(C3=N[C@H](C(C)C)CO3)c2)=N1 | 65.1% (inactive) | 
Cc1ccc(NC(=O)NC(=O)c2ccccc2)cc1F | 200% (inactive) | 
CCCOc1ccc(Cc2c(O)nc(N)[nH]c2=O)cc1C | -5.97% (inactive) | 
COc1ccc(C(=O)NC(=S)N2CCCCC2c2cccnc2)cc1OC (stereo not drawn) | -13.4% (inactive) | 
O=S(=O)(c1ccc(F)cc1)N1CCN(C(=S)NC2CCCC2)CC1 |  | 7.38 µM (active)
O=S(=O)(Nc1cc(Cl)ccc1N1CCOCC1)c1ccccc1Cl |  | 13.1 µM (active)
O=C(CCNS(=O)(=O)c1ccccc1)Nc1ccc(Cl)cc1C(=O)c1ccccc1 |  | 11.7 µM (active)
COc1cc(NC(=O)N2CCOCC2)cc(OC)c1 | 11% (inactive) | 
CCCCc1nc2cc(C(=O)N3CCCCC3CCO)ccc2o1 (stereo not drawn) | 30.8% (inactive) | 
Clc1nc(NC2CCCC2)nc(N2CCOCC2)n1 | -29.6% (inactive) | 
C#CCOCCOCCOCCNc1nc(N2CCN(C(=O)[C@H](C(C)C)n3cc(CCO)nn3)CC2)nc(N2CCN(C(=O)[C@H]([C@@H](C)CC)n3cc(CCCN=C(N)N)nn3)CC2)n1 | -7.08% (inactive) | 
CN(C)CCCNc1c2c(c(C#N)c3nc4ccccc4n13)CCC2 | -11.5% (inactive) | 
c1ccc(-c2cnc(CN3CCN(c4ccccc4)CC3)o2)cc1 | 44.5% (inactive) | 
Cc1ccc(S(=O)(=O)Nc2nc(C)cc(N/N=C/c3ccc(O)cc3)n2)cc1 | 29.3% (inactive) | 
CC(Cc1ccccc1)NCCC(c1ccccc1)c1ccccc1 (stereo not drawn) |  | 10.4 µM (active)

SMILES | activity change, negative = inhibition | Potency
COc1cc(CO)ccc1OCC(=O)Nc1cccc2ccccc12 | 0.965% (inactive) | 
Cc1c(S(=O)(=O)N2CC(C)CC(C)C2)c(=O)n(C)c(=O)n1C (stereo not drawn) | 6.23% (inactive) | 
O=C(Nc1ccncc1)c1c(F)cccc1F | 1.26% (inactive) | 
CCOC(=O)c1ccc(NC(=O)c2cccnc2)cc1 | 25.6% (inactive) | 
O=C(Nc1cccc(F)c1)c1ccc(S(=O)(=O)N2CCCC2)cc1 | -26.6% (inactive) | 
C#CCOCCOCCOCCNc1nc(N2CCN(C(=O)[C@H](CCC(=O)O)n3cc(C(N)CO)nn3)CC2)nc(N2CCN(C(=O)[C@H](CCCCN)n3cc(C(N)[C@H](C)CC)nn3)CC2)n1 (stereo partly drawn) | -11.7% (inactive) | 
CC(OC(=O)CN1C(=O)c2ccccc2C1=O)C(=O)c1ccccc1 (stereo not drawn) | -17.5% (inactive) | 
CCc1ccc(-c2nn(-c3ccccc3)cc2CSC(=N)N)cc1 |  | 4.15 µM (active)
Cc1ccc(CN2C(=O)CCC2C(=O)NCCCN2CCCCC2C)cc1 (stereo not drawn) | 27% (inactive) | 
CCn1c(SC(C)C(=O)Nc2ccc(N3CCOCC3)cc2)nnc1-c1ccco1 (stereo not drawn) | 7.63% (inactive) | 
CC(C)n1c(C(O)c2ccccc2)nc2ccccc21 (stereo not drawn) | -25.1% (inactive) | 
CS(=O)(=O)Nc1ccc(C2=NN(S(C)(=O)=O)C(c3cccs3)C2)cc1 (stereo not drawn) | 161% (inactive) | 
C#CCOCCOCCOCCNc1nc(N2CCN(C(=O)CCCCCCCCCCNC(=O)[C@H]([C@@H](C)CC)n3cc(CCCCN=C(N)N)nn3)CC2)nc(N2CCN(C(=O)CCCCCCCCCCNC(=O)[C@H](CO)n3cc(CCCSC)nn3)CC2)n1 |  | 0.329 µM (active)
O=C(CCNC(=O)c1ccccc1)Nc1nc2ccccc2s1 | 109% (inactive) | 
C/C(=N/OC(=O)c1ccc(Br)cc1)c1ccc(C)cc1 | 19.2% (inactive) | 
COC(=O)c1c(C)[nH]c(C(=O)NCCc2ccc(S(N)(=O)=O)cc2)c1C | -0.575% (inactive) | 
O=C(O)[C@@H](S)[C@H](S)C(=O)O |  | 4.26 µM (active)
O=C(CCC1CCCN(C(=O)c2ccc(F)c(F)c2)C1)N1CCN(c2ccccn2)CC1 (stereo not drawn) | -15.6% (inactive) | 
Cc1ccc(-c2nn(-c3ccccc3)cc2C(=O)NC2CCC(O)CC2)cc1 (stereo not drawn) | 16.7% (inactive) | 
CCOC(=O)c1c(-c2ccccc2)oc2ccc(OCC(N)=O)cc12 | -8.34% (inactive) | 
CCOc1ccc(/C=C/C(=O)N(CC)CC(=O)NCc2cccs2)cc1OC | -15.4% (inactive) | 
Cc1ccccc1NC(=O)c1cc(S(=O)(=O)Nc2cccc(C(=O)O)c2)ccc1Cl | 9.49% (inactive) | 
COc1cc(OC)c2ccc(=O)oc2c1C(CCN1CCN(c2ccccc2)CC1)c1ccc2c(c1)OCO2 (stereo not drawn) |  | 11.7 µM (active)
CSc1ccc(NC(=O)/C=C/C(=O)O)cc1 | 18.7% (inactive) | 
CCCn1c(SCC(=O)N2CCc3ccccc32)nnc1-c1ccncc1 | 0.223% (inactive) | 

SMILES | activity change, negative = inhibition | Potency
COc1cccc(NC(=O)COC(=O)/C=C/c2ccco2)c1 | 23.3% (inactive) | 
CCc1ccc(NC(=O)CCNS(=O)(=O)c2cccs2)cc1 | 28.1% (inactive) | 
Cc1cccc(C(=O)Nc2nnc(S(=O)(=O)N3CCCCCC3)s2)c1 | 66.9% (inactive) | 
Cn1nc([N+](=O)[O-])nc1Sc1ccc(C(C)(C)C)cc1 |  | 13.1 µM (active)
CCN(CC)c1ccc(NC(=O)CN2C(=O)NC3(CCc4ccccc43)C2=O)cc1 (stereo not drawn) | -23.1% (inactive) | 
CCOC(=O)C1CCN(C(=O)C2CCCN(S(=O)(=O)c3ccc(OC)c(Cl)c3)C2)CC1 (stereo not drawn) | -11% (inactive) | 
CCCn1c(N)c(C(=O)CSc2nnc(-c3cccnc3)n2-c2ccc(C)cc2C)c(=O)[nH]c1=O |  | 9.28 µM (active)
COc1ccccc1/C=N\Nc1cc(C)nc(-n2nc(C)cc2C)n1 |  | 1.65 µM (active)
O=C(Nc1ncccc1O)c1ccc(S(=O)(=O)N2CCCC2)cc1 |  | 3.29 µM (active)
N#Cc1ccc(OCC(=O)NC(=O)NC2CCS(=O)(=O)C2)cc1 (stereo not drawn) | -8.11% (inactive) | 
Cc1ccc(NC(=O)CN(C)C(=O)Cn2nnc(-c3ccccc3)n2)cc1 | 12% (inactive) | 
CCCn1c(N)c(C(=O)CSc2nnc3n2CCCCC3)c(=O)[nH]c1=O | -8.92% (inactive) | 
CCOCCn1c(C(C)C)nc2ccccc21 | 12.6% (inactive) | 
COc1ccc(-c2nnc(SC(C)C(=O)NC3CC3)o2)cc1 (stereo not drawn) |  | 10.4 µM (active)
CN(CC(=O)NCc1cccnc1)S(=O)(=O)c1cc(Cl)ccc1Cl | -6.17% (inactive) | 
COC(=O)c1cnc(Nc2cc(C)ccc2OC)c2ccccc12 |  | 10.4 µM (active)
COc1ccc(OC)c(NC(=O)CCN2CCC(C)CC2)c1 | 19.5% (inactive) | 
O=C(CN1CCCCCC1)Nc1ccc(Br)cc1[N+](=O)[O-] | 17.6% (inactive) | 
O=C(NCCSCc1ccccc1)c1ccc(Cl)c(S(=O)(=O)N2CCOCC2)c1 |  | 10.4 µM (active)
CC(C)Cn1c(=O)c2ccccc2n2c(CCC(=O)NCc3ccccn3)nnc12 | 13.6% (inactive) | 
C[C@H](NC(=O)c1nc[nH]c1C(=O)N[C@@H](C)C(=O)OC(C)(C)C)C(=O)OC(C)(C)C |  | 9.28 µM (active)
Cn1c(SCC(=O)N2CCCC2)nnc1-c1cccs1 | 20.1% (inactive) | 
CCC1CCCCN1CCCNC(=O)Cn1nc(-c2ccccc2)ccc1=O (stereo not drawn) | 4.91% (inactive) | 
